Compound activity as filed in PubChem.
A selection: hits, their analogues and other compounds. The true share with any hit is near 3.8%.
Ub-GFP proteasome – Ubiquitin-GFP Assay; Ubiquitin-GFP reporter cells, proteasome inhibition, GFP fluorescence; response scale: untreated = 0%, 10 µM MG-132 = 100%; Potency, µM (highest dose often 45.9 µM), hits mostly activators; 67,000 tested, under 10 active; active = well fitted activation curve with a large enough effect, not every such curve was filed as active; inconclusive = small, poorly fitted or top-dose-only effect, or another doubt; inactive = no such curve, though single readings can be large or run the other way
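Proteasome block read as GFP accumulation: ubiquitin(G76V)-GFP U2OS cells exposed to compound (2.9 nM–46 uM) for 4 hr at 37 C. Normalization used untreated cells as 0% and 10 uM MG-132 as 100%; concentration-response curves fitted.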
HBB splice mod – qHTS Assay for Modulators of Hemoglobin Beta Chain Splicing. HBB splicing reporter cell assay, activation; EGFP reporter with mutant IVS2-654 intron; response scale: normalised to 500 nM splice-correcting PNA. Potency, µM (doses to about 46.1 µM), usual class: activators. 65,000 tested, 0.06% active
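Compounds were applied for 2 days to HeLa EGFP-654 cells, 500/well in Optimem with 2% FCS. The reporter's EGFP is disrupted by mis-splicing of beta-globin intron IVS2-654. Readout: summed well GFP fluorescence from 488 nm laser scanning; reference was 500 nM antisense […] 654 PNA.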
ERK AVP inh – qHTS Assay for Inhibitors of the ERK Signaling Pathway using a Homogeneous Screening Assay. HEK293-V1b, vasopressin-stimulated pERK AlphaScreen. 72,000 tested, 0.99% active. Potency, µM (titrated, usually from 57.5 µM), actives largely listed as inhibitors. AID 995, 2007; also: nearly all actives have a fitted effect of over 55% in size
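V1b-HEK293 cells; cpd 30 min 37C; 25 nM vasopressin 5 min; lyse 10 min; AlphaScreen beads 5 hr RT. Normalized to DMSO basal and 25 nM vasopressin; AC50 by Hill fit.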
TSHR agonist – qHTS Assay for Agonists of the Thyroid Stimulating Hormone Receptor; Thyrotropin receptor (Homo sapiens), P16473; HEK293-CNG-TSHR cells (CNG channel as cAMP sensor), membrane potential dye, cAMP; Potency, µM (top dose mostly 57.1 µM), most hits filed as activators; 73,000 tested, 0.48% active; AID 926, 2007; active = well fitted activation curve with a large enough effect in the main read-out, with a control signal flat, not every such curve was filed as active; inconclusive = small, poorly fitted or top-dose-only effect, or a change in a side signal; inactive = no such curve, though single readings can be large or run the other way; reference of the percent scale not stated here;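 also: the control signal comes from parental cells without the receptor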
Target sequence (P16473 whole entry, looked up): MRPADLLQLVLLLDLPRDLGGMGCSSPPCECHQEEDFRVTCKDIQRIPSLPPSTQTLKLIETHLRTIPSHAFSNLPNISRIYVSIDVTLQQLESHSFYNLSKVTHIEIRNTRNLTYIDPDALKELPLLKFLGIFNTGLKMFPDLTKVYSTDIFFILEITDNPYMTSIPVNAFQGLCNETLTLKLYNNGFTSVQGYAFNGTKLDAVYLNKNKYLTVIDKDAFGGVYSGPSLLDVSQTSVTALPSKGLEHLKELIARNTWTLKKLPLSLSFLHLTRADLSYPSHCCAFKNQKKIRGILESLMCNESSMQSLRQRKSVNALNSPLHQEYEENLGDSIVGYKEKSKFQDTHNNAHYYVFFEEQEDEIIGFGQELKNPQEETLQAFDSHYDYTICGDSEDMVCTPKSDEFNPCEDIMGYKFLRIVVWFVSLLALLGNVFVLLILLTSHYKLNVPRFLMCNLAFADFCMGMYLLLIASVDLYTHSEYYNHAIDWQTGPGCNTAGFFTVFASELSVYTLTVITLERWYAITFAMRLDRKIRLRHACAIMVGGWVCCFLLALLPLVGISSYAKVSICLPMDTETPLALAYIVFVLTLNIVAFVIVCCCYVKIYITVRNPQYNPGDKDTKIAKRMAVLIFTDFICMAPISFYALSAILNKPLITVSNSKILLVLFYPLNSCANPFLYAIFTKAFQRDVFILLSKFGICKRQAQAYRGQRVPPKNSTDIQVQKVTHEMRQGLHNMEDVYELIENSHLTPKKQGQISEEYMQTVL
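HEK 293 cells stably expressing TSHR and a modified CNG channel, with CNG-only parental cells as counterscreen, were preloaded 60 min at room temperature with membrane potential dye containing 100 uM RO 20-1724. Compound exposure was 30 min, and depolarization was read as fluorescence at 590 nm.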
HEK293 cAMP ctrl – qHTS Assay for Agonists of the Thyroid Stimulating Hormone Receptor: Activators of Intracellular cAMP Concentrations in Parental HEK 293; Potency, µM (top dose mostly 57.1 µM), hits mostly activators; parental HEK293 CNG cAMP sensor, membrane potential fluorescence; AID 938, 2007; 73,000 tested, 2.5% active; also: nearly all actives have a fitted effect of over 55% in size
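Counterscreen for endogenous-receptor signalling: CNG-channel HEK 293 cells report cAMP rise by membrane depolarization. After 60 min dye equilibration with 100 uM RO 20-1724, compounds incubated 30 min before bottom-read fluorescence at 590 nm.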
GFP derepression – qHTS Assay for Epigenetic Modulators. mouse C127i GFP locus derepression, cytometry, 30 h. Potency, µM (series often up to 46.1 µM). 68,000 tested, 0.09% active
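Murine C127i mammary cells carrying a silenced, stably integrated CMV-driven GFP reporter were treated with compound for 30 hours at 37 C. After PBS washes, GFP-positive cells were counted by laser-scanning microplate cytometry.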
Large screens that a line does not name were inactive; ! = not active in a repeat. Unless noted, calls follow the shape of the dose curve; as a rule, active = well fitted curve in the direction sought with a large enough effect; inconclusive = small, poorly fitted or top-dose-only effect, or another doubt; inactive = no such curve, though single readings can be large; an effect the other way counts as inactive or inconclusive.

Cc1cc(C(=O)CSc2nc3ccccc3o2)c(C)n1C1CC1	TSHR agonist inconclusive, HEK293 cAMP ctrl 16µM
CCOc1cccc(C(=O)Nc2cccc(-c3nc4ncccc4o3)c2C)c1	ERK AVP inh 12.6µM, TSHR agonist inconclusive, HEK293 cAMP ctrl inconclusive
COc1ccc(-c2coc3ccc(O[C@@H]4O[C@@H](COC(C)=O)[C@@H](OC(C)=O)[C@@H](OC(C)=O)[C@H]4OC(C)=O)c(OC(C)=O)c3c2=O)cc1	none (no result: HBB splice mod, ERK AVP inh)
COc1ccc(-c2nc3cnc(OC)nc3n(C[C@H]3CCCO3)c2=O)cc1	TSHR agonist inconclusive, HEK293 cAMP ctrl 20µM
CC(=O)OCc1ccco1	TSHR agonist inconclusive, HEK293 cAMP ctrl inconclusive (no result: Ub-GFP proteasome, GFP derepression)
CCN(CC)C(c1ccc(F)cc1)c1nnnn1C1CCCCC1 (stereo not given)	none
COc1ccc2c(c1)c(CC(=O)N1CCOCC1)c(C)n2C(=O)c1ccc(Cl)cc1	TSHR agonist inconclusive, HEK293 cAMP ctrl 39.8µM!
CCc1ccc(NS(=O)(=O)c2ccc(Cl)cc2OC)cc1	none (no result: Ub-GFP proteasome, HBB splice mod, ERK AVP inh, GFP derepression)
N#Cc1ccccc1NC(=O)c1ccc(-c2ccccc2Cl)o1	TSHR agonist inconclusive, HEK293 cAMP ctrl 25.1µM
CNC(=O)[C@@H]1O[C@@H](n2cnc3c(NCc4cccc(I)c4)ncnc32)[C@H](O)[C@@H]1O	ERK AVP inh inconclusive (no result: TSHR agonist)
CC(c1ccco1)N(C(=O)C12CC3CC(CC(C3)C1)C2)c1ccccn1 (stereo not given)	TSHR agonist inconclusive, HEK293 cAMP ctrl inconclusive
N/C(CSc1nc(-c2ccccc2)c(-c2ccccc2)o1)=N\O	ERK AVP inh 32µM, TSHR agonist inconclusive, HEK293 cAMP ctrl inconclusive
O=C(CSc1nc2ccccc2s1)NC(=O)NCc1ccco1	TSHR agonist inconclusive, HEK293 cAMP ctrl inconclusive
CCC(=O)Nc1cccc(-c2cn3ccsc3n2)c1	none
COc1ccc(/C=C/C(=O)c2ccc(C)s2)cc1	none (no result: Ub-GFP proteasome, HBB splice mod, TSHR agonist, HEK293 cAMP ctrl, GFP derepression)
CC(=O)CCc1oc2ccc(NC(C)=O)cc2c1-c1ccc(C)o1	ERK AVP inh 32µM, GFP derepression inconclusive (no result: TSHR agonist)
CCOC(=O)C1CCN(C(=O)Nc2ccc3nc(-c4ccco4)c(-c4ccco4)nc3c2)CC1	ERK AVP inh 25.1µM
COc1ccc(NC(=O)N2CC3(CCNCC3)C2)cc1	none
COC(=O)CSc1nsc(SCC(=O)OC)c1C#N	ERK AVP inh 15.8µM, TSHR agonist inconclusive, HEK293 cAMP ctrl inconclusive
Cc1noc(C)c1-c1ccc2ncnc(N3CCN(C)CC3)c2c1	TSHR agonist inconclusive, HEK293 cAMP ctrl inconclusive
C=CC[C@@H]1C=C[C@H](Oc2ccc(C)cc2)[C@H](COC(=O)NCc2cccc3ccccc23)O1	none (no result: Ub-GFP proteasome, GFP derepression)
O=C(Nc1ccc(N2CCOCC2)c(Cl)c1)C1CCCCC1	TSHR agonist inconclusive, HEK293 cAMP ctrl 25.1µM
Cc1nnsc1NC(=O)OCC(C)C	ERK AVP inh inconclusive, TSHR agonist inconclusive, HEK293 cAMP ctrl 13µM
COc1ccc(Oc2ncc3ncc(=O)n(CCC#N)c3n2)cc1	none
COc1ccc(CNc2nc(SCC(=O)NCc3ccco3)nc3ccccc23)cc1	ERK AVP inh inconclusive
O=C(Nc1ccc(N2CCN(C(=O)c3ccco3)CC2)c(Cl)c1)c1cc2ccccc2o1	ERK AVP inh 7.9µM
O=C(CSc1nnc(-c2ccc(Br)o2)n1Cc1ccccc1)c1ccccc1F	ERK AVP inh inconclusive, TSHR agonist inconclusive, HEK293 cAMP ctrl 20µM
O=C1OCCC1Sc1nc2ccccc2n1-c1ccccc1 (stereo not given)	ERK AVP inh 15.8µM
Cn1nnc2cc(C(=O)NCc3ccc4c(c3)OCO4)ccc21	none
O=C(Nc1cc(C(F)(F)F)ccc1N1CCCCC1)c1ccco1	TSHR agonist inconclusive, HEK293 cAMP ctrl inconclusive
COCC(C)n1c(C)cc(C(=O)COC(=O)c2c(NC(C)=O)sc(C)c2C)c1C (stereo not given)	TSHR agonist 13µM
O=C(CSc1ncc(-c2ccccc2)n1-c1ccccc1)NCc1ccco1	TSHR agonist inconclusive, HEK293 cAMP ctrl 32µM
C=CCn1c(SCC(=O)Nc2cc(C)ccc2OC)nnc1-c1ccco1	none
c1ccc(-c2nnc3sc(-c4csc5c4CCCC5)nn23)cc1	TSHR agonist inconclusive, HEK293 cAMP ctrl 25.1µM
Clc1ccccc1-c1cc(NCc2ccccc2)ncn1	ERK AVP inh 25µM, TSHR agonist inconclusive, HEK293 cAMP ctrl inconclusive
COc1ccc(-c2noc(C3CCCN(C(=O)CCc4ccccc4)C3)n2)cc1 (stereo not given)	TSHR agonist inconclusive, HEK293 cAMP ctrl 25µM
N#CC1=C(SCC(=O)c2ccc(Cl)cc2)NC2=C(C(=O)CCC2)C1c1ccco1 (stereo not given)	GFP derepression 10µM (no result: Ub-GFP proteasome, HBB splice mod, ERK AVP inh, TSHR agonist, HEK293 cAMP ctrl)
COc1ccccc1N1CCN(S(=O)(=O)c2ccccc2)CC1	none
COc1cccc(Cn2c(=O)cnc3cnc(OCc4ccccc4)nc32)c1	TSHR agonist inconclusive, HEK293 cAMP ctrl inconclusive
C=CCNc1nc2c(c(=O)n(C)c(=O)n2C)n1Cc1ccc(F)cc1	TSHR agonist inconclusive, HEK293 cAMP ctrl 25.1µM (no result: ERK AVP inh, GFP derepression)
O=c1c(-c2ccc(O)cc2)coc2cc(O)cc(O)c12	ERK AVP inh inconclusive, TSHR agonist inconclusive
CC(C)=NO[C@@H](C)CN1CCCc2nc(C)c(C)cc21	none (no result: Ub-GFP proteasome, GFP derepression)
CC(=O)[C@@]1(O)Cc2c(O)c3c(c(O)c2[C@H](O[C@H]2C[C@H](N)[C@H](O)[C@H](C)O2)C1)C(=O)c1ccccc1C3=O	HBB splice mod 12.6µM, ERK AVP inh inconclusive, TSHR agonist inconclusive, HEK293 cAMP ctrl inconclusive, GFP derepression 12.6µM
COC(=O)c1ccc(CSc2nnc(NCc3ccccc3)s2)o1	none
CN1CCCN(C(=O)c2cc(=O)[nH]c3ccccc23)c2nc3ccccc3nc21	TSHR agonist inconclusive, HEK293 cAMP ctrl inconclusive
CCN1CCN(c2ncnc3c2oc2nc(C(C)C)c4c(c23)CCC4)CC1	none (no result: Ub-GFP proteasome)
CCCCNc1cc(C)nc(NCc2ccccc2)n1	ERK AVP inh inconclusive, TSHR agonist inconclusive, HEK293 cAMP ctrl 6.3µM
CCC(c1nnnn1C1CCCCC1)N1CCN(C2CCCC2)CC1 (stereo not given)	TSHR agonist inconclusive, HEK293 cAMP ctrl 5.01µM (no result: HBB splice mod)
CCOC(=O)Cn1nnnc1C(CC)N(Cc1cccs1)Cc1cc2cc(C)ccc2[nH]c1=O (stereo not given)	TSHR agonist inconclusive, HEK293 cAMP ctrl 3.98µM (no result: HBB splice mod)
COc1cccc2c1C(=N)c1c(O)c3c(c(O)c1C2=O)C[C@](O)(C(C)=O)C[C@@H]3O[C@H]1C[C@H](N)[C@@H](O)[C@H](C)O1	none
Cc1ccnc(SCC(=O)Nc2sc3c(c2C#N)CCCC3)n1	TSHR agonist inconclusive, HEK293 cAMP ctrl 20µM
